Inconclusive results are not listed. Activity calls are given as the source filed them. Calls follow the shape of the dose curve; as a rule, active = well fitted curve in the direction sought with a large enough effect; inconclusive = small, poorly fitted or top-dose-only effect, or another doubt; inactive = no such curve, though single readings can be large; an effect the other way counts as inactive or inconclusive. Where a SMILES comes first, the peptide text is derived from it.
Assays:
[1] = system: UISO; assay: qHTS assay to identify novel small-molecules to repurpose for Merkel cell carcinoma treatment (AID 1296009); conditions: MCC and control cell lines, CellTiter-Glo viability, 72 h; series mostly up to 46 µM; also: nearly all actives have a fitted effect of over 60% in size
How it was run: (§1)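 Cells exposed to NPC (8-point) and MIPE (11-point) compound dilutions for 72 hr at 37 degree celsius; viability read by CellTiter-Glo luminescence, normalized to no-cell and DMSO in-plate controls.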

[2] = system: WaGa; assay: as above; conditions: MCC and control cell lines, CellTiter-Glo viability, 72 h; series mostly up to 46 µM
How it was run: as §1

[3] = system: C33A; assay: Primary qHTS to identify gynecologic anti-cancer compounds using libraries of approved drugs and bioactive compounds (AID 1345084); conditions: Gynecologic cancer cell panel viability, ATPlite luminescence, 48 h; series mostly up to 57.5 µM; also: nearly all actives have a fitted effect of over 55% in size
How it was run: (§2)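 Measured: luminescence after ATPlite addition (15 min, RT). Exposure: 48 h, 37 C, 5% CO2.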

[4] = system: CAOV3; assay: as above; conditions: Gynecologic cancer cell panel viability, ATPlite luminescence, 48 h; series mostly up to 57.5 µM
How it was run: as §2

[5] = system: CASKI; assay: as above; conditions: Gynecologic cancer cell panel viability, ATPlite luminescence, 48 h; series mostly up to 57.5 µM
How it was run: as §2

[6] = system: Es-2; assay: as above; conditions: Gynecologic cancer cell panel viability, ATPlite luminescence, 48 h; series mostly up to 57.5 µM
How it was run: as §2

[7] = system: HeLa; assay: as above; conditions: Gynecologic cancer cell panel viability, ATPlite luminescence, 48 h; series mostly up to 57.5 µM
How it was run: as §2

[8] = system: Hek293T; assay: as above; conditions: Gynecologic cancer cell panel viability, ATPlite luminescence, 48 h, control line for the selectivity index; series mostly up to 57.5 µM
How it was run: as §2

[9] = system: JEG-3; assay: as above; conditions: Gynecologic cancer cell panel viability, ATPlite luminescence, 48 h; series mostly up to 57.5 µM
How it was run: as §2

[10] = system: OV90; assay: as above; conditions: Gynecologic cancer cell panel viability, ATPlite luminescence, 48 h; series mostly up to 57.5 µM
How it was run: as §2

[11] = system: PA-1; assay: as above; conditions: Gynecologic cancer cell panel viability, ATPlite luminescence, 48 h; series mostly up to 57.5 µM
How it was run: as §2

[12] = system: SKOV3; assay: as above; conditions: Gynecologic cancer cell panel viability, ATPlite luminescence, 48 h; series mostly up to 57.5 µM
How it was run: as §2

[13] = system: Tov-21-G; assay: as above; conditions: Gynecologic cancer cell panel viability, ATPlite luminescence, 48 h; series mostly up to 57.5 µM
How it was run: as §2

[14] = system: Tov112D; assay: as above; conditions: Gynecologic cancer cell panel viability, ATPlite luminescence, 48 h; series mostly up to 57.5 µM
How it was run: as §2

[15] = system: NIH3T3; assay: qHTS assay to identify novel small-molecules to repurpose for Merkel cell carcinoma treatment (AID 1296009); conditions: MCC and control cell lines, CellTiter-Glo viability, 72 h; at 44.8 µM (top of the series) unless noted; also: nearly all actives have a fitted effect of over 60% in size
How it was run: as §1

Measured: Potency

O=C1CC(c2ccc(Cl)cc2)CC(=O)N1
inactive: [1] | [2] | [3] | [4] | [5] | [6] | [7] | [8] | [9] | [10] | [11] | [12] | [13] | [14]

CCOc1ncc(F)c(=O)[nH]1
inactive: [1] | [2] | [3] | [4] | [5] | [6] | [7] | [8] | [9] | [10] | [11] | [12] | [13] | [14]

O=C(CS(=O)Cc1ccco1)NC/C=C\COc1cc(CN2CCCCC2)ccn1 (stereo not given)
inactive: [1] | [2] | [3] | [4] | [5] | [6] | [7] | [8] | [9] | [10] | [11] | [12] | [13] | [14]

NS(=O)(=O)c1cc2c(cc1Cl)CN(C1CCCCC1)C2=O
inactive: [1] | [2] | [3] | [4] | [5] | [6] | [7] | [8] | [9] | [10] | [11] | [12] | [13] | [14]

CCOC(=O)C(=O)CCc1ccccc1
inactive: [1] | [2] | [3] | [4] | [5] | [6] | [7] | [8] | [9] | [10] | [11] | [12] | [13] | [14]

Cc1cccc(OCC(O)CNC(C)(C)C)c1C (stereo not given)
inactive: [1] | [2] | [3] | [4] | [5] | [6] | [7] | [8] | [9] | [10] | [11] | [12] | [13] | [14]

Nc1nc2ccccc2n1Cc1ccc(F)cc1
inactive: [15] | [3] | [4] | [5] | [6] | [7] | [9] | [10] | [11] | [12] | [13] | [14]

CCc1cccc2c(CCO)c[nH]c12
inactive: [1] | [2] | [3] | [4] | [5] | [6] | [7] | [8] | [9] | [10] | [11] | [12] | [13] | [14]

Cc1ccc(C(=O)C(=O)O)cc1C
inactive: [1] | [2] | [3] | [4] | [5] | [6] | [7] | [8] | [9] | [10] | [11] | [12] | [13] | [14]

Cc1c(F)cc2c(=O)c(C(=O)O)cn3c2c1CCC3C (stereo not given)
inactive: [1] | [2] | [3] | [4] | [5] | [6] | [7] | [8] | [9] | [10] | [11] | [12] | [13] | [14]

CC(C)C(=O)OCc1cccc(OC(=O)[C@@H]2N3C(=O)[C@@H](NC(=O)Cc4ccccc4)[C@H]3SC2(C)C)c1
inactive: [1] | [2] | [3] | [4] | [5] | [6] | [7] | [8] | [9] | [10] | [11] | [12] | [13] | [14]

N#Cc1cc(NC(=O)C(=O)O)c(Cl)c(NC(=O)C(=O)O)c1
inactive: [1] | [2] | [3] | [4] | [5] | [6] | [7] | [8] | [9] | [10] | [11] | [12] | [13] | [14]

CC(=O)[C@H]1CC[C@H]2[C@@H]3C=CC4=CC(=O)CC[C@@]4(C)[C@@H]3CC[C@]12C
inactive: [1] | [2] | [3] | [4] | [5] | [6] | [7] | [8] | [9] | [10] | [11] | [12] | [13] | [14]

CCCCCN(CCCOC)C(=O)C(CCC(=O)O)NC(=O)c1ccc(Cl)c(Cl)c1 (stereo not given)
inactive: [1] | [2] | [3] | [4] | [5] | [6] | [7] | [8] | [9] | [10] | [11] | [12] | [13] | [14]

CN1CC(=O)N2[C@H](c3ccc4c(c3)OCO4)c3[nH]c4ccccc4c3C[C@@H]2C1=O
inactive: [1] | [2] | [3] | [4] | [5] | [6] | [7] | [8] | [9] | [10] | [11] | [12] | [13] | [14]

CCCC(CCC)(C(=O)OCC)C(=O)OCC
inactive: [1] | [2] | [3] | [4] | [5] | [6] | [7] | [8] | [9] | [10] | [11] | [12] | [13] | [14]

CC(=O)O[C@@H]1CC2C3CCc4cc(OC(=O)c5ccccc5)ccc4C3CCC2(C)[C@H]1OC(C)=O (stereo not given in full)
inactive: [1] | [2] | [3] | [4] | [5] | [6] | [7] | [8] | [9] | [10] | [11] | [12] | [13] | [14]

OC1(c2ccc(Cl)cc2)CCNCC1
inactive: [1] | [2] | [3] | [4] | [5] | [6] | [7] | [8] | [9] | [10] | [11] | [12] | [13] | [14]

CCN1CCCC1CN (stereo not given)
inactive: [1] | [2] | [3] | [4] | [5] | [6] | [7] | [8] | [9] | [10] | [11] | [12] | [13] | [14]

CCCCCCn1c(=O)c2c(ncn2C)n(C)c1=O
inactive: [1] | [2] | [3] | [4] | [5] | [6] | [7] | [8] | [9] | [10] | [11] | [12] | [13] | [14]

CC(C)C(=O)Nc1cccc(C(F)(F)F)c1
inactive: [1] | [2] | [3] | [4] | [5] | [6] | [7] | [8] | [9] | [10] | [11] | [12] | [13] | [14]

CC(=O)N[C@@H](CO)C(=O)N[C@@H](CC(=O)O)C(=O)N[C@@H](CCCCN)C(=O)N1CCC[C@H]1C(=O)O (Ac-SDKP-OH)
inactive: [1] | [2] | [3] | [4] | [5] | [6] | [7] | [8] | [9] | [10] | [11] | [12] | [13] | [14]

Cc1ccc2c(Cl)cc(Cl)c(O)c2n1
inactive: [1] | [2] | [3] | [4] | [5] | [6] | [7] | [8] | [9] | [10] | [11] | [12] | [13] | [14]

CC(=O)O[C@H]1CC[C@@]2(C)C(=CC[C@@H]3[C@@H]2CC[C@]2(C)C(C(C)=O)=CC[C@@H]32)C1
inactive: [1] | [2] | [3] | [4] | [5] | [6] | [7] | [8] | [9] | [10] | [11] | [12] | [13] | [14]

C[C@@H]1C[C@H]2[C@@H]3CCC4=CC(=O)C=C[C@]4(C)[C@@]3(F)[C@@H](O)C[C@]2(C)[C@@]1(O)C(=O)COC(=O)c1ccncc1
inactive: [1] | [2] | [3] | [4] | [5] | [6] | [7] | [8] | [9] | [10] | [11] | [12] | [13] | [14]

CC(C)(C)c1cc(C=O)cc(C(C)(C)C)c1O
inactive: [1] | [2] | [3] | [4] | [5] | [6] | [7] | [8] | [9] | [10] | [11] | [12] | [13] | [14]

CCN(CC)C(=O)C1CN2CCc3cc(OC)c(OC)cc3C2CC1OC(C)=O (stereo not given)
inactive: [1] | [2] | [3] | [4] | [5] | [6] | [7] | [8] | [9] | [10] | [11] | [12] | [13] | [14]

CCCCC(CC)CNC(=O)CC(C)OC(=O)CCC(=O)O (stereo not given)
inactive: [1] | [2] | [3] | [4] | [5] | [6] | [7] | [8] | [9] | [10] | [11] | [12] | [13] | [14]

— PubChem BioAssay (NCATS)
